Screening results (PubChem)
Shown are actives, neighbours in structure and some others; about 6.6% of the full set was active somewhere.
HT1080 IDH1KD tx: kills HT-1080 cells with IDH1 knockdown. HT-1080 IDH1 knockdown viability, ATP luminescence, 48 h. Potency, µM (titrated, usually from 46.1 µM), without a hit: top-dose activity, negative = toxicity, usual class: cytotoxic. 360,000 tested, 2% active. AID 686971;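 note: 0% = DMSO wells and -100% = cell-free medium wells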
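Assay cells: HT-1080 with IDH1 knockdown, 750 per well, RPMI/5% FBS. Exposure: 48 h at 37 °C following 2 h pre-incubation. Read: CellTiter-Glo luminescence; fitted concentration-response, curve class assigned.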
KB-3-1 cytotox: kills parental KB-3-1 adenocarcinoma cells; KB-3-1 viability, CellTiter-Glo ATP luminescence, 72 h; Potency, µM (top dose mostly 46.1 µM), actives largely listed as cytotoxic; 400,000 tested, 1.4% active; AID 1347075; note: % is set by controls: 0 for no effect and ±100 for the full control effect; nearly all actives have a fitted effect of over 60% in size
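72 h, 37 °C compound treatment of KB-3-1 parental cells; CellTiter-Glo added, 10 min, luminescence read. Data corrected against DMSO-only plates and normalized before curve fitting.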
KB-V1 MDR tox: KB-V1 MDR subline cytotoxicity | KB-V1 MDR cells viability, CellTiter-Glo, 72 h | Potency, µM (highest dose often 46.1 µM), actives largely listed as cytotoxic | 400,000 tested, 3.4% active | AID 1347076; note: % is set by controls: 0 for no effect and ±100 for the full control effect; nearly all actives have a fitted effect of over 60% in size
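Compound-treated KB-V1 multidrug-resistant cells, 72 h, 37 degrees C; viability by CellTiter-Glo. Fitted qHTS curves give the values.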
HepG2 viability: counter-screen for TGF-b inhibitors: cytotoxicity in HepG2 cells | HepG2 CAGA-GFP viability, ATP luminescence, 18 h | Potency, µM (series often up to 46.1 µM), inactives show top-dose activity change, negative = cytotoxicity, usual class: cytotoxic | 410,000 tested, 0.76% active | AID 588856
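CellTiter-Glo luminescence gave cytotoxicity after 18 hours at 37 degrees C. The cells were HepG2 CAGA-GFP in 1% FBS DMEM, stimulated with 500 pg/mL TGF-beta after compound addition. %Activity was normalised to no-cell wells (complete cell-killing) and DMSO (no toxicity), and curves were fitted and classified.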
HT1080NT lethal: kills 2HG-producing HT-1080-NT fibrosarcoma cells. HT-1080-NT fibrosarcoma viability, CellTiter-Glo ATP luminescence, 48 h. Potency, µM (top dose mostly 46.1 µM), inactives show at the top dose activity, negative = less viability, hits mostly cytotoxic. 360,000 tested, 1.6% active. AID 686970;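 note: NT is the 2HG producing partner of a matched IDH1 knockdown line; 0% = DMSO-treated cells and -100% = media-only wells without cells; nearly all actives have a fitted effect of over 55% in size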
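HT-1080-NT fibrosarcoma cells (2HG-overproducing), 750 cells/well in RPMI with 5% FBS, dosed after 2 h and incubated 48 h at 37C. CellTiter-Glo luminescence normalized to DMSO and no-cell wells; concentration-response curves fitted and classed.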
TGFb inhibitor: TGF-b pathway inhibition; HepG2 CAGA-GFP TGF-b/SMAD3 reporter, GFP fluorescence, 18 h; TGF-beta stimulated, 500 pg/mL final; Potency, µM (series often up to 46.1 µM), inactives show at the highest dose activity, negative = inhibition, usual class: inhibitors; 410,000 tested, 1.2% active; AID 588855; note: % is set by controls: 0 for no effect and ±100 for the full control effect; nearly all actives have a fitted effect of over 65% in size
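Per well, imaged GFP fluorescence of HEPG2 CAGA-GFP cells gives the signal; cells get compound, then TGF-beta (500 pg/mL final), 18 h at 37 degrees C; %Activity versus -TGF-beta and +DMSO controls.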
An asterisk follows results filed as active; i = inactive; ? = inconclusive; . = no result given. Calls come from the whole dose curve; as a rule, active = well fitted curve in the direction sought with a large enough effect; inconclusive = small, poorly fitted or top-dose-only effect, or another doubt; inactive = no such curve, though single readings can be large; an effect the other way counts as inactive or inconclusive. Potency is the fitted concentration of half-maximal effect.

SMILES	HT1080 IDH1KD tx	KB-3-1 cytotox	KB-V1 MDR tox	HepG2 viability	HT1080NT lethal	TGFb inhibitor
COc1ccc(/C=N/OCC(=O)N2CC3(C)CC2CC(C)(C)C3)cc1OC (stereo not given)	0%	i	16µM*	-27%	-12%	?
CCc1ccc(O)c(CNCCNCc2cc(CC)ccc2O)c1	-17%	?	?	16µM*	-30%	?
COc1ccc(N2CCN(CCCNC(=O)c3cnn(-c4ccc(C)cc4)c3-n3cccc3)CC2)cc1	.	.	.	-15%	.	?
Cc1nc2cc(NS(=O)(=O)c3c(C)c(C)cc(C)c3C)ccc2s1	13µM*	13µM*	11µM*	-37%	13µM*	?
Cc1ccc(NC(=O)C2CCCN(c3ncccn3)C2)c(C)c1 (stereo not given)	15%	i	i	-4%	22%	13%
Nc1c(C(=O)N2CCCCC2)sc(=S)n1-c1ccccc1	4%	i	18µM*	-13%	16%	-11%
O=C(N/N=C/c1cc([N+](=O)[O-])ccc1O)Nc1ccccc1	16µM*	?	i	-25%	?	-7%
CCC(=O)Nc1ccc(C(=O)Cn2ncc(Cl)c(Cl)c2=O)cc1	?	?	?	-123%	0%	?
Cc1ccc(OCCCn2cc(C#N)c3ccccc32)cc1	-3%	?	16µM*	-23%	-1%	-17%
COc1ccc(-c2sc3ccc(N4CCOCC4)cc3c2C#CC2(O)CCCCC2)cc1	?	?	i	-31%	21µM*	?
Cc1cc(SCC(=O)Nc2ccc(C(F)(F)F)cc2)nc(=O)[nH]1	.	i	i	-6%	.	-1%
COc1ccc(-c2sc(Nc3ccccc3)n[n+]2-c2ccc(F)cc2)cc1Br	-24%	i	?	-33%	?	-5%
CSc1cc(C)c(OCC(=O)Nc2ccc(NC(C)=O)cc2)c(C)c1	-17%	i	i	0.2µM*	-3%	-10%
CCOc1ccc(C(=O)Nc2ccc(C(=O)OCc3cc(=O)n4c(C)csc4n3)cc2)cc1	.	.	.	-16%	.	22µM*
CCC(=O)N1CCN(c2ccccc2NC(=O)c2ccc([N+](=O)[O-])o2)CC1	-27%	?	?	-150%	?	16µM*
Cc1cccc(N2CCN(C(=O)CSCc3c(C)noc3C)CC2)c1C	?	3.7µM*	1.8µM*	-14%	4%	-12%
COc1ccc(CNC(=O)Cn2c(SCC(=O)N(C)c3ccccc3)nc3ccccc32)cc1	.	i	i	0%	.	-8%
Cc1cc(Br)ccc1NC(=O)c1sc2ncnc(N3CCN(c4ccccn4)CC3)c2c1C	8%	6.5µM*	?	2%	12%	6%
O=C(CSc1ncnc2sc3c(c12)CCCC3)c1ccco1	-13%	i	?	-31%	-9%	0%
CCOC(=O)C1=C(c2ccccc2)NC(N)=NC1c1ccc(OCc2ccc(C(=O)OC)cc2)cc1 (stereo not given)	21µM*	?	?	-53%	23µM*	?
O=C(Cn1ncc2c(Cl)cccc21)NCc1cccc(Br)c1	.	i	i	-35%	.	?
OCC1(CCOc2ccccc2)CCN(CC2=Cc3cc(Cl)ccc3OC2)CC1	18µM*	i	i	-68%	-22%	?
O=C(Nc1nnc(C(F)(F)F)s1)c1ccc(Br)s1	?	4.6µM*	2.9µM*	6%	?	?
COc1cc2c(cc1NC(=O)c1cccc(S(=O)(=O)N(C)C)c1)oc1ccccc12	?	i	10µM*	-15%	-7%	1%
Cc1ccc(CNC(=O)c2ccc(CSCc3ccc(Cl)cc3)o2)cc1	.	.	.	-31%	.	?
